Assay results: PubChem BioAssay (NCATS)
Records with an inconclusive call do not appear. Calls come from the whole dose curve; as a rule, active = well fitted activation curve with a large enough effect in the main read-out, with a control signal flat (not every such curve was filed as active); inconclusive = small, poorly fitted or top-dose-only effect, or effect the other way, or a change in a side signal; inactive = flat fitted curve, though single readings scatter.

The compounds below were run against 3',5'-cyclic-AMP phosphodiesterase 4B (Homo sapiens) (UniProt Q07343) (assay: qHTS Assay for Inhibitors of PDE-IV (AID 607; note: % of control where 0% means no effect)). Settings: HEK293 ACTOne CNG channel cells, membrane potential fluorescence; series mostly up to 22.9 µM; activation (PDE inhibition): at the top concentration.
How it was run: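 The readout is membrane depolarisation from a cAMP-sensing CNG channel, detected with a potential dye at ex 535/em 590. Cells were HEK293-derived (endogenous PDE-IV) at 1000 cells/well, titrated up to 22.9 uM final.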

3',5'-cyclic-AMP phosphodiesterase 4B (Homo sapiens), sequence (Q07343 whole entry, looked up): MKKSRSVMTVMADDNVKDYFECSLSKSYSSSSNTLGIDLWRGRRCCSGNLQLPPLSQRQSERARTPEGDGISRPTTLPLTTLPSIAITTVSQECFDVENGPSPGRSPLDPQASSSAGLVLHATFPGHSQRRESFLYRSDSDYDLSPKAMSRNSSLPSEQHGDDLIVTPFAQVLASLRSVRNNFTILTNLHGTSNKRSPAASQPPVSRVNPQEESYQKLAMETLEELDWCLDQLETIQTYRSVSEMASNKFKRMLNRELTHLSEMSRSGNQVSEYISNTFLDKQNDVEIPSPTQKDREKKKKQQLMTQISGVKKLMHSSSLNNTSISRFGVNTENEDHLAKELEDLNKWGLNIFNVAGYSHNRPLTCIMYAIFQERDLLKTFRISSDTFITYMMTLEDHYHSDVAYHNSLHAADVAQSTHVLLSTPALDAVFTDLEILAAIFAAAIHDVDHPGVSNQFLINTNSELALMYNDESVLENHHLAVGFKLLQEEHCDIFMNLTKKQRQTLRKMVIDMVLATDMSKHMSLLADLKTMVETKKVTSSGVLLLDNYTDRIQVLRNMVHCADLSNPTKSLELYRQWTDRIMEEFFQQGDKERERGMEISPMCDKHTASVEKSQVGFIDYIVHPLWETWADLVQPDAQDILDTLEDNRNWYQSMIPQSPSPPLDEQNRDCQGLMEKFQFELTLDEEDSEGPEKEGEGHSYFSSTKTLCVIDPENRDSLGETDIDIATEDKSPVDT

Activation (PDE inhibition), inactive:
[O-][N+]1(CC[N+]2([O-])CCCCC2)CCCCC1 4.65%, C[N+](C)(N)Cc1csc(-c2ccc(Cl)cc2)n1 -5.07%, O=C(O)c1nn(-c2ccc(Cl)cc2)c2c1C(=O)c1ccccc1C2=O 16.4%, O=C(O)[C@@H]1[C@@H](C(=O)Nc2ccccc2)[C@@H]2C=C[C@@H]1O2 -3.87%, Nc1ccc(N=Nc2c(S(=O)(=O)O)cc3ccccc3c2S(=O)(=O)O)cc1 -8.79%, NC[C@H]1O[C@H](n2cnc3c(N)ncnc32)C[C@@H]1O 7.29%, O=C(O)C(Cc1ccccc1-c1ccccc1)C(=O)O 7.75%, O=P(O)(O)O[C@@H]1O[C@H](CO)[C@@H](O)[C@H](O)[C@@H]1O 3.41%, O=C(O)[C@@H]1[C@@H](C(=O)NCc2cccnc2)[C@@H]2C=C[C@@H]1O2 -1.26%, N=C(N)SCc1cccc(-c2nc3ccccc3c(=O)o2)c1 -4.59%, O=c1cc(CF)[nH]c(=S)[nH]1 0.0467%, Cc1cc2sc(C)[n+](CCCOS(=O)(=O)O)c2cc1C -0.856%, C/C(=C\c1ccc(Cl)cc1)C(C)(C)C(=O)O 24.1%, Cc1cc(=O)oc2c(OS(C)(=O)=O)c(OS(C)(=O)=O)ccc12 -2.82%, [O-][N+](CCO)(CCO)c1ncnc2nc[nH]c12 7.82%, O=C(O)[C@@H]1Cc2c([nH]c3ccccc23)[C@@H](CCCCO)N1 -4.04%, c1ccc(CCNc2ccccn2)nc1 13.3%, NC(N)=N/N=C\c1ccc(C2CCNCC2)cc1 -3.92%, Cc1ccc(S(=O)(=O)NC(=O)OC23COCN2COC3)cc1 8.49%, N[C@@H](CSCc1ccccc1)C(=O)O -3.13%, O=S(=O)(O)[C@@H](CO)c1ccccc1 (tested in a mixture with another compound) -6.96%, CCN(CC)C[C@@H](O)c1ccc2ccc3ccccc3c2c1 14.5%, COc1cc(N=C(N)N=C(N)N)c2ncccc2c1 -0.672%
